In PubChem BioAssay AID588511 (Johns Hopkins Ion Channel Center, 2011) one finds normalized B-score (activity score, 25-100; higher = stronger inhibition) data, which are given here for 50 molecules.

The whole screen tested about 310,000 compounds, of which about 3,600 (1.2%) were called active.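 How the source made its calls: active means ratio plate-corrected score three or more library SD toward inhibition, starting fluorescence score within five deviations; inactive means the rest.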 What follows is part of a selection rich in actives, with near analogues and random picks from the rest.

For the assay, the target named is Anoctamin-1 (Mus musculus) (UniProt Q8BHY3). The experiment in a line: blockers of mouse ANO1 Ca-activated Cl channel – cell-based, HTS, primary screen (AID 588511).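 On normalized B-score (activity score, 25-100; higher = stronger inhibition): score derived from kinetic fluorescence span divided by baseline fluorescence per well.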 The settings on record: HEK293 TMEM16A/YFP iodide influx fluorescence, ionomycin; at 10 µM.
Anoctamin-1 (Mus musculus), sequence (Q8BHY3 whole entry, looked up): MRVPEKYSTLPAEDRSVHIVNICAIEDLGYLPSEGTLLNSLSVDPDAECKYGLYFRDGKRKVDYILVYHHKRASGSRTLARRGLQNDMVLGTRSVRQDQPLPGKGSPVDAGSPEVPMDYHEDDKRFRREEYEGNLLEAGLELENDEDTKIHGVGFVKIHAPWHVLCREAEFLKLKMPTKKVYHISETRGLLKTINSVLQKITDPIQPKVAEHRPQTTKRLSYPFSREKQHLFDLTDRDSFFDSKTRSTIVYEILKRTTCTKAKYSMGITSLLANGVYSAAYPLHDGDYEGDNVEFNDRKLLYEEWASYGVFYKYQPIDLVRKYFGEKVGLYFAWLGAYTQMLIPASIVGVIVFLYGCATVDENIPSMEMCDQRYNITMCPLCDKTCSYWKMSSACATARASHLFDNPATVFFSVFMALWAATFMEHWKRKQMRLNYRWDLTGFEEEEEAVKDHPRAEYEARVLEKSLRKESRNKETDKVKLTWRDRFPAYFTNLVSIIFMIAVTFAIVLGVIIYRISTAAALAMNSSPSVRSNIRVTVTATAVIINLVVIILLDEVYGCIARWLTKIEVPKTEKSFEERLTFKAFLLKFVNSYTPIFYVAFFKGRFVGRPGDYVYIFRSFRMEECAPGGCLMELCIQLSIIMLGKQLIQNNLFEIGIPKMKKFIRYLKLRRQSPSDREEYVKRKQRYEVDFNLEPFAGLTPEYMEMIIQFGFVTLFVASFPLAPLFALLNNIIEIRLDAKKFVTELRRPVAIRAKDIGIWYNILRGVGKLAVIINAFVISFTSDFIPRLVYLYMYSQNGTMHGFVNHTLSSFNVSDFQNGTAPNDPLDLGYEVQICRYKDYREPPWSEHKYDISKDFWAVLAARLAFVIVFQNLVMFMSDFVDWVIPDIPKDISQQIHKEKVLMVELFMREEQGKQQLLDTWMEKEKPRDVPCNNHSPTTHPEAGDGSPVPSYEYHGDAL
For the molecule `CCCOc1ccc(C2=CSC3=NCCN23)cc1Cl`, the normalized B-score (activity score, 25-100; higher = stronger inhibition) entry was “inactive”.
`Cc1cc(C)c(NC(=O)CN2CCCCCC2)c(C)c1`: the normalized B-score (activity score, 25-100; higher = stronger inhibition) entry is “inactive”.
As for `C=C(C)C(=O)Nc1cccc(C(C)=O)c1`, the normalized B-score (activity score, 25-100; higher = stronger inhibition) result was “inactive”.
With `Cc1ccc(Cc2nnc(SCC(=O)Nc3ccc(C)cc3C)[nH]c2=O)cc1` the entry was “inactive”.
Consider `COc1ccc(CCNC(=O)CS(=O)(=O)Cc2nc(-c3ccc(C)cc3)oc2C)cc1OC`, for which the normalized B-score (activity score, 25-100; higher = stronger inhibition) entry is “inactive”.
With `CSc1cccc(NC(=S)N(Cc2ccccc2)Cc2ccccn2)c1` the entry was “inactive”; with `CCNC(=O)NNC(=O)C1CC(c2cccs2)=NO1` (stereo not given), “inactive”; with `CC(NC(=O)CN1CCN(Cc2ccc(Cl)cc2)C1=O)c1ccc2c(c1)OCCO2` (stereo not given), “inactive”.
Turning to `COc1cccc(N(C(=O)c2ccn[nH]2)C2(C(=O)Nc3c(C)cccc3C)CCCCC2)c1`, the normalized B-score (activity score, 25-100; higher = stronger inhibition) result is “inactive”.
For the molecule `Cn1c(CN2CCOCC2)nc2cc(NC(=O)c3ccc(Cl)cc3)ccc21`, the normalized B-score (activity score, 25-100; higher = stronger inhibition) was 100 (active).
With `CCOC(=O)N/N=C1\CC(C)S(=O)(=O)c2ccc(Cl)cc21` (stereo not given) the entry was “inactive”.
As to `O=C(NCCc1ccc(Cl)cc1Cl)c1cc([N+](=O)[O-])c[nH]c1=O`, the normalized B-score (activity score, 25-100; higher = stronger inhibition) is 100 (active).
With `S=C(NCCc1ccccc1)Nc1ccccc1` the entry was “inactive”.
With `COC(=O)c1cc(NC(=O)c2cc(C(C)(C)C)nn2Cc2cccc(C)c2)ccc1N1CCOCC1` the entry was “inactive”; with `CCN(CC)S(=O)(=O)c1ccc(Cl)c(NC(=O)c2ccncc2)c1`, “inactive”; with `CCCc1cc(=S)n2c([nH]c3ccccc32)c1C#N`, 25 (active).
As to `Fc1ccccc1CNC(=S)Nc1ccc(Cl)cc1`, the normalized B-score (activity score, 25-100; higher = stronger inhibition) result was “inactive”.
With `COC(c1ccccc1)(c1ccccc1)C(Oc1nc(C)cc(C)n1)C(=O)O` (stereo not given) the entry was “inactive”; with `CC(=O)Oc1ccccc1C(=O)Nc1ncc([N+](=O)[O-])s1`, 100 (active); with `Cn1c2c(c(=O)n(C)c1=O)C(c1cccc([N+](=O)[O-])c1)Nc1ccccc1O2` (stereo not given), “inactive”.
`O=C(CSc1nnnn1-c1ccc(O)cc1)c1ccc(F)cc1`: the normalized B-score (activity score, 25-100; higher = stronger inhibition) result is “inactive”.
As to `COC(=O)c1ccc(OC(=O)c2nn(C)cc2Cl)c(OC)c1`, the normalized B-score (activity score, 25-100; higher = stronger inhibition) result was “inactive”.
Consider `Fc1ccc2[nH]c3c(N4CCSCC4)ncnc3c2c1`, for which the normalized B-score (activity score, 25-100; higher = stronger inhibition) was 100 (active).
With `Cn1c(=O)n(C)c2cc(S(=O)(=O)N3CCCc4ccccc43)ccc21` the figure was 25 (active); with `CCOC(=O)C1CCN(C(=O)C2CCCN(S(=O)(=O)c3ccc(OC)c(Cl)c3)C2)CC1` (stereo not given), “inactive”.
On to `COC(=O)c1ccc(NC(=O)c2ccccc2NS(=O)(=O)c2ccccc2)cc1`, for which the normalized B-score (activity score, 25-100; higher = stronger inhibition) was 100 (active).
With `CCC(C)c1ccccc1N1CC(C(=O)N2CCN(S(=O)(=O)c3ccc(F)cc3)CC2)CC1=O` (stereo not given) the entry was “inactive”; with `O=C(C1CC1)N1CCN=C1SCc1ccc(Cl)cc1`, “inactive”.
With `CC(=O)Nc1ccc(OC(=O)COc2ccc(Br)cc2)cc1` the entry was “inactive”.
With `O=C1c2ccccc2C(Nc2ccc3c(c2)OCCO3)N1Cc1ccco1` (stereo not given) the figure was 100 (active); with `Fc1cc(F)c2nc(N3CCOCC3)sc2c1`, “inactive”; with `Cc1ccc(C(=O)N/C(=C\c2cn(C)c3ccccc23)C(=O)N2CCN(C)CC2)cc1`, “inactive”.
As for `O=C(/C=C/Nc1ccc(S(=O)(=O)Nc2cnc3ccccc3n2)cc1)c1cccnc1`, the normalized B-score (activity score, 25-100; higher = stronger inhibition) entry was “inactive”.
Take `COC(=O)CNS(=O)(=O)c1ccc(OC)cc1`: the normalized B-score (activity score, 25-100; higher = stronger inhibition) result was “inactive”.
On to `Cc1cccc(C)c1N1C(=O)CN(Cc2ccccc2)C1=S`, for which the normalized B-score (activity score, 25-100; higher = stronger inhibition) result was “inactive”.
Turning to `O=C(N/N=C/c1cccc(OCc2ccccc2)c1)c1ccc(Br)o1`, the normalized B-score (activity score, 25-100; higher = stronger inhibition) entry was “inactive”.
With `COc1ccc(C(=O)NNC(=S)NC(=O)c2ccccc2)cc1` the entry was “inactive”; with `CCN1CCCC1CNC(=O)Cn1cnc2ccc(S(=O)(=O)N3CCC(C)CC3)cc2c1=O` (stereo not given), 25 (active).
With `COc1ccc(CCNC(=O)c2ccccc2OCc2ccccc2)cc1` the entry was “inactive”; with `COCCCNC(=O)C1CCN(c2ccc(N3CCOCC3)nn2)CC1`, “inactive”.
`CC(C)COc1ccc(C(=O)OCC(=O)NCCC2=CCCCC2)cc1`: the normalized B-score (activity score, 25-100; higher = stronger inhibition) result was “inactive”.
`Cn1cc(C(=O)c2ccc(Cl)cc2Cl)cc1C(=O)NN`: the normalized B-score (activity score, 25-100; higher = stronger inhibition) result is “inactive”.
With `O=C(CC1SCCNC1=O)Nc1ccc(Cl)c(Cl)c1` (stereo not given) the entry was “inactive”.
With `COc1cccc(NC(=O)c2ccc(S(=O)(=O)N(C)C)cc2)c1` the entry was “inactive”.
As for `COc1ccc(-c2nnc(NC(=O)CS(=O)(=O)c3ccc(Cl)cc3)o2)c(OC)c1`, the normalized B-score (activity score, 25-100; higher = stronger inhibition) result was “inactive”.
Consider `Cc1snc(SCc2c(F)cccc2Cl)c1C#N`, for which the normalized B-score (activity score, 25-100; higher = stronger inhibition) result is “inactive”.
With `CCN(CC)CC(=O)c1c[nH]c2ccc(OC)cc12` the entry was “inactive”; with `CN(C)CCOc1ccc(Cl)cc1C(C)(C)C`, “inactive”.
With `CCOC(=O)N1CCN(C(=O)c2ccc3c(c2)N(Cc2ccc(C)cc2)CCS3)CC1` the figure was 25 (active); with `Nc1ccc(C(=O)OCC(=O)NC2CCS(=O)(=O)C2)cc1[N+](=O)[O-]` (stereo not given), “inactive”.
